Common to all, as to details: mRNA level, 48 h; actives raise or lower the signal
Read-out in assay [1]: Interleukin 6 (IL6), IL6 (gene 3569)
The experiment in a line: LTEA_HepaRG_IL6: Life Technologies and Expression Analysis (LTEA) Assay for Interleukin 6 (IL6) using HepaRG (AID 2283509). A digest of the protocol: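 Changes in IL6 mRNA, up or down relative to 0.5% DMSO controls, were derived from concentration-response curves in human HepaRG cells treated for 48 h at up to 100 uM, with ACTB, GAPDH and POLR2A as normalizers.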

Read-out in assay [2]: Interleukin 6 Receptor (IL6R), IL6R (gene 3570)
The experiment in a line: LTEA_HepaRG_IL6R: Life Technologies and Expression Analysis (LTEA) Assay for Interleukin 6 Receptor (IL6R) using HepaRG (AID 2283510).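 On AC50: TaqMan qRT-PCR signal normalized to ACTB GAPDH and POLR2A housekeeping genes.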 A digest of the protocol: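 In this HepaRG screen, test chemicals act on cells for 48 h at up to 100 uM (eight half-log points, duplicate wells). IL6R expression is quantified by qRT-PCR after normalization to ACTB, GAPDH and POLR2A, with DMSO as baseline.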

Read-out in assay [3]: Potassium channel subfamily K member 1 (KCNK1), KCNK1 (gene 3775)
Description: LTEA_HepaRG_KCNK1: Life Technologies and Expression Analysis (LTEA) Assay for Potassium channel subfamily K member 1 (KCNK1) using HepaRG (AID 2283511). A digest of the protocol: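 Human HepaRG cultures receive test chemicals for 48 h in 0.5% DMSO, top concentration 100 uM with half-log dilutions. Induction or suppression of KCNK1 mRNA relative to DMSO is derived by bidirectional fitting of qRT-PCR data.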

Read-out in assay [4]: Keratin 19 (KRT19), KRT19 (gene 3880)
Description: LTEA_HepaRG_KRT19: Life Technologies and Expression Analysis (LTEA) Assay for Keratin 19 (KRT19) using HepaRG (AID 2283512). A digest of the protocol:
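Differentiated human HepaRG cells, plated 48 h, were exposed in duplicate for 48 h in serum-free induction medium to eight half-log concentrations up to 100 uM in 0.5% DMSO. KRT19 mRNA was quantified by qRT-PCR, normalized to ACTB, GAPDH and POLR2A, and fitted bidirectionally versus DMSO.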

Read-out in assay [5]: JUN Transcription Factor, JUN (gene 3725)
The experiment in a line: LTEA_HepaRG_JUN: Life Technologies and Expression Analysis (LTEA) Assay for JUN Transcription Factor using HepaRG (AID 2283513). The method in brief:
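Gene-expression endpoint: JUN mRNA (qRT-PCR, normalized to three reference genes) in HepaRG cultures treated 48 h with chemicals, duplicate wells, 100 uM maximum with half-log dilutions; bidirectional fitting relative to 0.5% DMSO.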

Read-out in assay [6]: Lipase C (LIPC), LIPC (gene 3990)
Description: LTEA_HepaRG_LIPC: Life Technologies and Expression Analysis (LTEA) Assay for Lipase C (LIPC) using HepaRG (AID 2283514). A digest of the protocol:
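In this multiplexed gene-expression screen, human HepaRG cultures received test chemicals for 48 h across eight concentrations with 100 uM highest, in duplicate. Values reflect LIPC mRNA induction or suppression versus DMSO vehicle, from normalized qRT-PCR.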

Read-out in assay [7]: Lipoprotein lipase (LPL), LPL (gene 4023)
The experiment in a line: LTEA_HepaRG_LPL: Life Technologies and Expression Analysis (LTEA) Assay for Lipoprotein lipase (LPL) using HepaRG (AID 2283515). The method in brief:
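Concentration-response testing used half-log steps from 100 uM in 0.5% DMSO on human HepaRG cells, 48 h, duplicate wells. Phenobarbital 1 mM served as induction control; LPL mRNA was normalized to ACTB, GAPDH, POLR2A.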

Read-out in assay [8]: MicroRNA 122 (MIR122), gene 406906
The experiment in a line: LTEA_HepaRG_MIR122: Life Technologies and Expression Analysis (LTEA) Assay for MicroRNA 122 (MIR122) using HepaRG (AID 2283516). Further: the transcript read is the microRNA miR-122. The method in brief: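 Changes in transcript abundance, up or down relative to 0.5% DMSO vehicle, were scored after 48 h chemical treatment of HepaRG cells (maximum 100 uM). Quantification used TaqMan qRT-PCR normalized to housekeeping genes.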

Read-out in assay [9]: matrix metalloproteinase-10 (MMP10), MMP10 (gene 4319)
Description: LTEA_HepaRG_MMP10: Life Technologies and Expression Analysis (LTEA) Assay for matrix metalloproteinase-10 (MMP10) using HepaRG (AID 2283517). A digest of the protocol: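 In differentiated HepaRG cultures kept in 0.5% DMSO, test chemicals act for 48 h over an eight-point range with a top dose of 100 uM. Expression is then quantified by TaqMan RT-PCR against ACTB, GAPDH and POLR2A.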

Read-out in a further assay: MYC, MYC (gene 4609)
The experiment in a line: LTEA_HepaRG_MYC: Life Technologies and Expression Analysis (LTEA) Assay for MYC using HepaRG (AID 2283518). A digest of the protocol:
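Differentiated human HepaRG cells, plated 48 h then switched to serum-free induction medium, were exposed in duplicate for 48 h to 8-point half-log series up to 100 uM in 0.5% DMSO. MYC mRNA measured by qRT-PCR, normalized to ACTB/GAPDH/POLR2A.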

Read-out in assay [10]: matrix metalloproteinase-3 (MMP3), MMP3 (gene 4314)
The experiment in a line: LTEA_HepaRG_MMP3: Life Technologies and Expression Analysis (LTEA) Assay for matrix metalloproteinase-3 (MMP3) using HepaRG (AID 2283519). A digest of the protocol:
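Human liver HepaRG cultures received chemicals (top concentration 100 uM, 0.5% DMSO) for 48 h in duplicate. MMP3 mRNA induction or loss was then assessed via TaqMan qRT-PCR with housekeeping-gene normalisation.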

Read-out in assay [11]: Paternally Expressed 10 (PEG10), PEG10 (gene 23089)
Description: LTEA_HepaRG_PEG10: Life Technologies and Expression Analysis (LTEA) Assay for Paternally Expressed 10 (PEG10) using HepaRG (AID 2283520).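 On AC50: PEG10 transcript by qRT-PCR normalised to ACTB GAPDH and POLR2A.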 The method in brief: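 After 48 h exposure of differentiated HepaRG cells (0.5% DMSO vehicle, eight concentrations up to 100 uM, duplicates), PEG10 mRNA was measured by TaqMan qRT-PCR. Values were normalised to endogenous control genes and analysed bidirectionally against vehicle.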

Read-out in assay [12]: Protein phosphatase 2A (PPP2R4), PTPA (gene 5524)
The experiment in a line: LTEA_HepaRG_PPP2R4: Life Technologies and Expression Analysis (LTEA) Assay for Protein phosphatase 2A (PPP2R4) using HepaRG (AID 2283522). A digest of the protocol: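 Using HepaRG cultures maintained in 0.5% DMSO, chemicals are tested 48 h at up to 100 uM in duplicate. Induction or suppression of PPP2R4 mRNA, measured by qRT-PCR, is fitted bidirectionally against the vehicle baseline.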

Read-out in assay [13]: Phosphatase and tensin (PTEN), PTEN (gene 5728)
Description: LTEA_HepaRG_PTEN: Life Technologies and Expression Analysis (LTEA) Assay for Phosphatase and tensin (PTEN) using HepaRG (AID 2283523). A digest of the protocol:
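Expression of PTEN is quantified in the human liver line HepaRG following two days of dosing (top concentration 100 uM, half-log dilutions, 0.5% DMSO). Values derive from bidirectional curve fitting relative to DMSO controls.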

Read-out in assay [14]: Pyruvate Dehydrogenase Kinase 4 (PDK4), PDK4 (gene 5166)
The experiment in a line: LTEA_HepaRG_PDK4: Life Technologies and Expression Analysis (LTEA) Assay for Pyruvate Dehydrogenase Kinase 4 (PDK4) using HepaRG (AID 2283525). A digest of the protocol: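 Eight-point, half-log concentration series (max 100 uM, 0.5% DMSO) applied to differentiated HepaRG cells for 48 h in duplicate. Endpoint: PDK4 mRNA induction or repression by qRT-PCR against DMSO baseline.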

Read-out in assay [15]: NAD(P)H dehydrogenase [quinone] 1 (NQO1), NQO1 (gene 1728)
Description: LTEA_HepaRG_NQO1: Life Technologies and Expression Analysis (LTEA) Assay for NAD(P)H dehydrogenase [quinone] 1 (NQO1) using HepaRG (AID 2283526). A digest of the protocol: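 In this assay, gene expression is read by qRT-PCR after 48 h exposure of HepaRG cells to eight concentrations (max 100 uM, half-log) in 0.5% DMSO. Each chemical runs in duplicate, and activity is scored relative to vehicle.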

Read-out in assay [16]: Nuclear factor erythroid 2-related factor 2 (Homo sapiens) (UniProt Q16236)
Description: LTEA_HepaRG_NFE2L2: Life Technologies and Expression Analysis (LTEA) Assay for Nuclear factor erythroid 2-related factor 2 (NFE2L2) Transcription Factor using HepaRG (AID 2283527).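 On outcome: TaqMan qRT-PCR transcript level normalised to ACTB GAPDH and POLR2A housekeeping genes.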 The method in brief:
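Human liver HepaRG line treated in duplicate for 48 h with an eight-point series topping at 100 uM. Gene expression of NFE2L2 by qRT-PCR, bidirectionally fitted against the vehicle control.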

Read-out in assay [17]: succinate dehydrogenase complex iron sulfur subunit B (SDHB), SDHB (gene 6390)
The experiment in a line: LTEA_HepaRG_SDHB: Life Technologies and Expression Analysis (LTEA) Assay for succinate dehydrogenase complex iron sulfur subunit B (SDHB) using HepaRG (AID 2283528). The method in brief: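 HepaRG, 48 h exposure, 8-pt half-log series from 100 uM in 0.5% DMSO, duplicates. Readout: SDHB mRNA by Fluidigm qRT-PCR vs housekeeping genes; bidirectional fit relative to DMSO.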

Read-out in assay [18]: Nuclear factor NF-kappa-B p105 subunit (Homo sapiens) (UniProt P19838)
The experiment in a line: LTEA_HepaRG_NFKB1: Life Technologies and Expression Analysis (LTEA) Assay for Nuclear Factor Kappa B Subunit 1 (NFKB1) using HepaRG (AID 2283521).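 Further: TaqMan qRT-PCR transcript normalised to ACTB GAPDH and POLR2A housekeeping genes.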 A digest of the protocol: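 Differentiated human HepaRG cells were exposed for 48 h in serum-free induction medium to eight concentrations (top 100 uM, half-log steps, 0.5% DMSO), in duplicate. NFKB1 mRNA was measured by TaqMan qRT-PCR, normalized to ACTB/GAPDH/POLR2A, and fitted bidirectionally against DMSO.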

Usually AC50 stands for the midpoint of the concentration-response curve, whichever way the signal moves.

Structures are written as SMILES. Activity calls are given as the source filed them. How the source made its calls: active means hit-call score of the fitted dose curve at least 0.9, where 1 is the maximum; inactive means score below 0.9.

Sequence of Nuclear factor erythroid 2-related factor 2 (Homo sapiens) (Q16236 whole entry, looked up): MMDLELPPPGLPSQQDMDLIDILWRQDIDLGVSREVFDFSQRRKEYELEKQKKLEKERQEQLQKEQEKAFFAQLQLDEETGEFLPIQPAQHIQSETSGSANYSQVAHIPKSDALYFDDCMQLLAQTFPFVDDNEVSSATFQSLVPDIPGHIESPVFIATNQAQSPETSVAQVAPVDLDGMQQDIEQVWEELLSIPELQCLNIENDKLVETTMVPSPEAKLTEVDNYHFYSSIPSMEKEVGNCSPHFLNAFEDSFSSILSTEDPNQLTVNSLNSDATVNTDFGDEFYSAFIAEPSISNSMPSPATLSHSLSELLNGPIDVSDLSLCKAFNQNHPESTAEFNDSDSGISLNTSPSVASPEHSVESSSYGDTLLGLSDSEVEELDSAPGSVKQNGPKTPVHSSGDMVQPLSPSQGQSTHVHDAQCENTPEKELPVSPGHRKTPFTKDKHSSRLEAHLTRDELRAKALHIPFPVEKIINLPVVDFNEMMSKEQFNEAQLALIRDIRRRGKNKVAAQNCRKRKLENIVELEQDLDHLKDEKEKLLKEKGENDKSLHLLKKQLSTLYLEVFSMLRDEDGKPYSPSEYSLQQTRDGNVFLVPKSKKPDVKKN
Sequence of Nuclear factor NF-kappa-B p105 subunit (Homo sapiens) (P19838 whole entry, looked up): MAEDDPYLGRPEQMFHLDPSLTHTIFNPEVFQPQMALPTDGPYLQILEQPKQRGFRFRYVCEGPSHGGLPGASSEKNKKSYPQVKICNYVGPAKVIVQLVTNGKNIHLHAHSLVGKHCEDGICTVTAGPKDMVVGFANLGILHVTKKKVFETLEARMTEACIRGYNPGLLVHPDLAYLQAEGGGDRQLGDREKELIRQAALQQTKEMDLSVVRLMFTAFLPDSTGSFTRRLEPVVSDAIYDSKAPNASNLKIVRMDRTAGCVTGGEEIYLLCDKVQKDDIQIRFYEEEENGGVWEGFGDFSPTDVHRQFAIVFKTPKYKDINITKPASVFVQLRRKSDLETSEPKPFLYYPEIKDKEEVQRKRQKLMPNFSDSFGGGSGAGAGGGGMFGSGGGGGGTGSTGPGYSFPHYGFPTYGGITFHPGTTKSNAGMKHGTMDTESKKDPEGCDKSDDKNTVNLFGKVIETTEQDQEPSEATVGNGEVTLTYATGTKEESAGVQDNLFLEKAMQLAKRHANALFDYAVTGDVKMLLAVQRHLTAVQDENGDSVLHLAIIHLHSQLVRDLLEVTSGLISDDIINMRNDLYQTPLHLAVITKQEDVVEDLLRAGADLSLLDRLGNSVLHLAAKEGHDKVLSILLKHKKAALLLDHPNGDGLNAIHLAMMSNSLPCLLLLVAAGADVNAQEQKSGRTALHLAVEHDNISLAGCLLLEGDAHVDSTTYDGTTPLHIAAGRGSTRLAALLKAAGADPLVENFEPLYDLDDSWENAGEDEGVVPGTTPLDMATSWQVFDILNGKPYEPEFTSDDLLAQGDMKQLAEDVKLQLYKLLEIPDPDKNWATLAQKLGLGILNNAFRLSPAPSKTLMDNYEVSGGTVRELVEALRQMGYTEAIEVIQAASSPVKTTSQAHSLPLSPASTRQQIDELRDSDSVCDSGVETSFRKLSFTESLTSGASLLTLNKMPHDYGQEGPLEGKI

As for `CC[C@H](C)[C@@H](C(=O)O)n1sc2ccccc2c1=O`, the outcome in assay [1], in assay [2], in assay [3], in assay [4], in [5] and in [6] was inactive. Also, the outcome in assay [7] is “inactive”; in assay [8], “inactive”; in assay [9] it was “inactive”; with MYC, MYC (gene 4609), “inactive”; in assay [10] it was “inactive”; in assay [11], “inactive”. The molecule was called inactive in assay [12], in assay [13], in assay [14], in assay [15], in assay [16] and in assay [17].
`Oc1cc2ccccc2c2ccccc12`: the molecule was called inactive in assay [1], in assay [2], in assay [3], in assay [5], in assay [6] and in assay [8]. Further, the outcome in [9] is “inactive”; with MYC, MYC (gene 4609) it was “inactive”; in assay [10], “inactive”; in assay [18] it was “inactive”; in [12] it was “inactive”; in assay [13], “inactive”. The molecule was classed as inactive in assay [14], in [15], in [16] and in assay [17]. Besides, the AC50 in assay [4] is 27.1 µM (active); in assay [7], 50 µM (active); in assay [11] it was 50 µM (active).
Regarding `OC1CCC(C2CCCCC2)CC1` (configuration not stated), the result in assay [1], in assay [2], in assay [3], in assay [4], in assay [5] and in [6] was inactive. The outcome was “inactive” in assay [7]; “inactive” in [8]; “inactive” in assay [9]; “inactive” in the assay with MYC, MYC (gene 4609); “inactive” in assay [10]; “inactive” in [11]. In addition, the call in assay [12], in [13], in [14], in [15], in assay [16] and in assay [17] was inactive.
As to `CCc1nn(C2CCCCC2)c2cc(C3(C#N)CCC(C(=O)O)CC3)ccc12` (configuration not stated), the AC50 in [1] was 84.9 µM (active); in assay [3], 13.1 µM (active); in [4], 90.5 µM (active); in [6], 78.9 µM (active); in assay [7], 37.2 µM (active); in [8] it was 80.1 µM (active). In addition, the AC50 was 81.6 µM (active) in [9]; 50 µM (active) with MYC, MYC (gene 4609); 12.8 µM (active) in [11]; 11.4 µM (active) in [12]; 33.6 µM (active) in assay [14]; 50 µM (active) in [16]. Also, the result in assay [2], in assay [5], in [10], in assay [18], in assay [13] and in assay [15] was inactive. Further, in assay [17], the molecule was called inactive.
As to `CCN(CC)CCNc1ccc(CNC=O)c2sc3ccc(OC)cc3c(=O)c12`, the half-maximal activity concentration (AC50) in [1] is 76.8 µM (active); in [2], 22 µM (active); in assay [3], 75.2 µM (active); in assay [4], 12.7 µM (active); in assay [5] it was 79 µM (active); in assay [7], 81.8 µM (active). Besides, the AC50 in [8] is 27.5 µM (active); in [9], 78.5 µM (active); in assay [10] it was 86.4 µM (active); in assay [11] it was 62 µM (active); in [12], 50 µM (active); in [13], 50 µM (active). The figures for the concentration at half-maximal activity (AC50) in [14] and in assay [16] were 44.3 µM (active) and 87 µM (active), respectively. In addition, the outcome in assay [6] was “inactive”; in the assay with MYC, MYC (gene 4609) it was “inactive”; in [15], “inactive”; in assay [17], “inactive”.

The values are drawn from PubChem BioAssay (EPA / NIEHS).
